High-throughput results from PubChem BioAssay.
D2 PAM-1 – positive allosteric modulators of human D2 dopamine receptor. HEK293 T-REx D2, calcium flux, EC20 dopamine potentiation. potentiation, % at 10 µM. 340,000 compounds, 0.34% hits. AID 485347. P14416;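 active = potentiation over 3 SD above the plate norm, cut at about 30% in these data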; also: 0% is about no effect
Target sequence (P14416 whole entry, looked up): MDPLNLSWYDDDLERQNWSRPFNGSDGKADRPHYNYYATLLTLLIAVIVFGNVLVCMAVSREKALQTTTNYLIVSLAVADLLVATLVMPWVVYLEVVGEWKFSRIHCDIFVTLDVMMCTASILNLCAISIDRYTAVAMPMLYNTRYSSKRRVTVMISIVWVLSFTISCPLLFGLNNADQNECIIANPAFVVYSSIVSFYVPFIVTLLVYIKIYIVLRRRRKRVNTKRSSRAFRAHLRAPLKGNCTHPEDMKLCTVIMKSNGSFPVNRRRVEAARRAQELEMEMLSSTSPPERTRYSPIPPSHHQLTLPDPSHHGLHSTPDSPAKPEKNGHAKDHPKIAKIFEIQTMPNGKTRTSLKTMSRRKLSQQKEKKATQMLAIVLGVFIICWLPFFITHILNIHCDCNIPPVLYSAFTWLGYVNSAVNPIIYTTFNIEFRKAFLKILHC
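Potentiation of an EC20 dopamine calcium response is measured in a force-coupled, tetracycline-inducible Hek293 Trex D2 line. Compound-only kinetic reads over 180 s flag agonists before dopamine addition.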
D2 ag-1 – agonists of human D2 dopamine receptor (beta-arrestin); P14416; DiscoveRx PathHunter D2 beta-arrestin, luminescence, 90 min; 100% = 57 uM dopamine signal; activation, % (concentration not given with the values); 360,000 compounds, 0.084% hits; in the data active = activation above about 40%; inconclusive = between about 15% and that limit
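Agonist mode: compounds alone added to overnight-plated D2 PathHunter cells for 90 min at 37 C, with 57 uM final dopamine (EC100) defining full response. Beta-arrestin recruitment detected by chemiluminescent reagent, read after 1 h at ambient temperature.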
D2 ag-2 – agonists of human D2 dopamine receptor; AID 485358; HEK293 T-REx D2 cells, calcium flux agonist mode; activation, % at 2 µM; 340,000 compounds, 0.53% hits; P14416;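 active = activation over 3 SD above normal in the single-dose calcium agonist read, cut at about 30% in these data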; also: 0% is about no effect
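In this primary screen, compounds producing a positive calcium signal within 180 s of addition to tetracycline-induced, force-coupled HEK293 Trex D2 cells are flagged; cells are dye-loaded with a no-wash calcium kit beforehand.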
D2 PAM-2 – potentiates the human D2 dopamine receptor allosterically; potentiation, % (concentration not given with the values); DiscoveRx D2 beta-arrestin cells, luminescence, 90 min; 100% = 57 uM dopamine signal; P14416; 360,000 compounds, 0.23% hits; in the data active = potentiation above about 50%; inconclusive = mostly about 30% to 49%
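PathHunter D2 cells, attached overnight at 37 deg C, received compound in DMSO plus dopamine at EC20 (50 nM final) for 90 min at 37 deg C. Beta-arrestin recruitment was read as luminescence after 1 h with detection reagent at ambient temperature.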
D2 antagonist – antagonizes the human D2 dopamine receptor; P14416; HEK293 TREx D2 cells, calcium flux, dopamine EC80; inhibition, % at 10 µM; 340,000 compounds, 2% hits; AID 485344; in the data active = inhibition above about 30%; inactive = below that, where a call was filed; also: 0% is about no effect
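Overnight-induced (tetracycline, 30 C) HEK293 T-REx cells carrying force-coupled D2 receive a no-wash calcium dye, then compound, then EC80 dopamine at 180 s; signals are read kinetically throughout.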
* hit, by the source's call. The list is not random: actives were taken first. Their share in the collection is about 2.4%.

How did NC(=O)c1cccc2c3c([nH]c12)CCCC3 do in these assays?
D2 PAM-1: -3.6; D2 ag-1: -3.1; D2 ag-2: -0.2; D2 PAM-2: -17.3; D2 antagonist: -5.8

Results for COc1cc(C(=O)Nc2nc3c(s2)Cc2c(Br)ccc(OC)c2-3)cc(OC)c1OC ?
D2 PAM-1: -25.7; D2 ag-2: 3.7

What do the screens show for `COc1cccc(NC(=O)CC(C)S(=O)(=O)c2ccc3c(c2)NC(=O)CO3)c1` (stereo not drawn)?
D2 PAM-1: 4.6; D2 ag-2: 0.1

What do the screens show for `CCOC(=O)C1(CC2CCCCO2)CCN(C(=O)Nc2ccc(C(=O)OC)cc2)CC1` (stereo not drawn)?
D2 PAM-1: -10.9; D2 ag-1: -3.6; D2 ag-2: 0.4; D2 PAM-2: -5.1; D2 antagonist: 31.9*

What do the screens show for `COc1ccc(Cl)cc1NC(=O)CN1C(=O)C(C)(C)c2cc(S(=O)(=O)N3CCCCC3)ccc21`?
D2 PAM-1: 9.8; D2 ag-2: 1.5

How did COc1ccc(OC)c([N+](=O)[O-])c1C(N)=O do in these assays?
D2 PAM-1: -8.5; D2 ag-1: 8.1; D2 ag-2: -0.4; D2 PAM-2: 50.1*; D2 antagonist: 6.8

What do the screens show for `CCOc1ccc(NC(=O)CC2C(=O)N(c3ccccc3)C(=O)N2C2CCCCC2)cc1` (stereo not drawn)?
D2 PAM-1: 2.3; D2 ag-2: 0.3

How did Cc1cccc(NC(=O)Cn2c(=O)n(Cc3ccc4c(c3)OCO4)c(=O)c3ccccc32)c1 do in these assays?
D2 PAM-1: 0.0

What do the screens show for `COc1ccc(C/C(C)=N/NC(=S)Nc2ccc(C(C)C)cc2)cc1`?
D2 PAM-1: -1.2; D2 ag-1: 1.5; D2 ag-2: -0.2; D2 PAM-2: -13.6; D2 antagonist: 36.5*

How did CCN(CC)CCCNC(=O)c1ccccc1NC(=O)C1=CSCCO1 do in these assays?
D2 ag-1: -3.3; D2 PAM-2: -16.6

Results for CCCCOc1ccc(CN(C)c2ncnc(N)n2)cc1 ?
D2 PAM-1: -4.2; D2 ag-1: -1.1; D2 ag-2: 0.3; D2 PAM-2: -2.7; D2 antagonist: 30.7*

Results for O=C(COC(=O)c1ccc[nH]c1=O)Nc1cc(S(=O)(=O)N2CCCCCC2)ccc1Cl ?
D2 PAM-1: 1.0; D2 ag-1: 1.3; D2 ag-2: 0.2; D2 PAM-2: -5.4; D2 antagonist: -10.4

What do the screens show for `CN(CC(=O)Nc1cccc(S(=O)(=O)N2CCCCC2)c1)Cc1ccc(F)cc1`?
D2 PAM-1: -17.5; D2 ag-1: -0.5; D2 ag-2: 0.0; D2 PAM-2: -14.7; D2 antagonist: 32.0*

Results for CC(C)(C)OC(=O)NCCCCCNC(=O)c1[nH]cnc1C(=O)Nc1ccc(Cl)cc1 ?
D2 PAM-1: -2.1; D2 ag-1: -0.9; D2 ag-2: -1.3; D2 PAM-2: -1.9; D2 antagonist: -4.7

What do the screens show for `COc1cccc(C(=O)NCC(=O)N2CCC3(CC2)NCCc2[nH]cnc23)c1OC`?
D2 PAM-1: 3.8; D2 ag-1: -1.2; D2 ag-2: 0.5; D2 PAM-2: -3.4; D2 antagonist: 30.4*

How did CC(O)CNc1nc2c(c(=O)n(Cc3ccc(Br)cc3)c(=O)n2C)n1C (stereo not drawn) do in these assays?
D2 PAM-1: 9.7; D2 ag-1: 5.9; D2 ag-2: -0.7; D2 PAM-2: 52.5*; D2 antagonist: 4.2

What do the screens show for `COc1ccc(NC(=O)c2cc(S(=O)(=O)N3CCCC3)oc2C)cc1`?
D2 PAM-1: 30.9*; D2 ag-1: -3.8; D2 ag-2: -2.3; D2 PAM-2: -14.5; D2 antagonist: -13.5

How did COc1cc(OC)c(NC(=O)C2=C(C)C(=O)OC23CCCCC3)cc1Cl do in these assays?
D2 PAM-1: 9.7; D2 ag-2: 0.8

Results for CCS(=O)(=O)N1CCC(C(=O)NCCCN2CCC(Cc3ccccc3)CC2)CC1 ?
D2 PAM-1: -9.8; D2 ag-1: 0.2; D2 ag-2: 0.6; D2 PAM-2: -4.1; D2 antagonist: 5.3

Results for CCN(CC)CCN(C(=O)c1ccc2c(c1)CCCC2)c1nc2c(C)cccc2s1 ?
D2 PAM-1: -14.4; D2 ag-1: 6.6; D2 ag-2: 1.0; D2 PAM-2: -16.0; D2 antagonist: 60.1*

How did COc1ccc(NC(=O)c2ccc(Br)c(S(=O)(=O)N3CCOCC3)c2)cc1 do in these assays?
D2 PAM-1: 33.4*; D2 ag-1: -1.8; D2 ag-2: 2.2; D2 PAM-2: 1.6; D2 antagonist: -21.3

What do the screens show for `Cn1c(N)c(C(=O)NCc2ccccc2Cl)sc1=S`?
D2 PAM-1: -6.1; D2 ag-1: -0.2; D2 ag-2: -0.9; D2 PAM-2: -8.8; D2 antagonist: 52.9*

How did O=C(O)CCS(=O)(=O)c1ccccc1Cl do in these assays?
D2 PAM-1: 16.2; D2 ag-1: -4.9; D2 ag-2: 0.6; D2 PAM-2: -9.8; D2 antagonist: 38.8*

How did O=c1c2ccccc2nc(-c2ccco2)n1Cc1ccccc1 do in these assays?
D2 PAM-1: 22.0; D2 ag-1: -2.7; D2 ag-2: -0.6; D2 PAM-2: -8.7; D2 antagonist: 24.1

How did C=CCn1c(C)cc(C(=O)CSc2nnc(-c3cccc(S(=O)(=O)N(CC)CC)c3)o2)c1C do in these assays?
D2 PAM-1: 39.4*; D2 ag-1: -2.5; D2 ag-2: -0.1; D2 PAM-2: -11.8; D2 antagonist: -19.8

What do the screens show for `COc1ccc(Cc2nc(-c3ccc(Br)cc3)no2)cc1`?
D2 PAM-1: -10.0; D2 ag-1: -1.2; D2 ag-2: -0.3; D2 PAM-2: 18.4; D2 antagonist: 31.2*

How did CC(C)N(Cc1ccccc1)C(=O)/C=C/c1ccccc1[N+](=O)[O-] do in these assays?
D2 PAM-1: 13.9; D2 ag-1: 0.2; D2 ag-2: 0.4; D2 PAM-2: -5.4; D2 antagonist: -1.1

What do the screens show for `CC1=C(C(=O)OCC2CCCO2)C(c2coc3ccc(C)cc3c2=O)C2=C(CCCC2=O)N1` (stereo not drawn)?
D2 PAM-1: 31.1*; D2 ag-1: -4.1; D2 ag-2: 0.2; D2 PAM-2: -5.9; D2 antagonist: -4.8

How did Cc1ccc(S(=O)(=O)NNc2c3ccccc3nc3ccc(Cl)cc23)cc1 do in these assays?
D2 ag-1: -5.6; D2 PAM-2: -9.4

How did Cc1ccc2sc(N3CCN(C(=O)C4COc5ccccc5O4)CC3)nc2c1C (stereo not drawn) do in these assays?
D2 PAM-1: -0.1; D2 ag-2: 0.7

How did CCCOc1ccc(CNC(=O)c2cc3ccccn3n2)cc1 do in these assays?
D2 PAM-1: 10.4; D2 ag-2: 0.1

Results for C=CCC1c2cccc(C(=O)O)c2C(=O)N1c1cccc(OC)c1 (stereo not drawn) ?
D2 PAM-1: -0.1; D2 ag-1: -2.6; D2 ag-2: 0.3; D2 PAM-2: -4.2; D2 antagonist: -5.4
